# Rows were chosen to be rich in hits. Some 7.5% of all compounds tested hit in one or more screens of this group.
# ELG1 genotox: qHTS screen for small molecules that induce genotoxicity in human embryonic kidney (HEK293T) cells expressing luciferase-tagged ELG1. HEK293T ELG1-luciferase reporter, luminescence, 16 h. Potency, µM (doses to about 46 µM), usual class: activators. actives 1.3% (n = 330,000). AID 504466, 2011; also: nearly all actives have a fitted effect of over 60% in size
#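 DMSO vehicle served as control against compound-treated ELG1-luciferase HEK293T cells; exposure lasted 16 hr at 37 °C and 5% CO2, followed by ONE-Glo luminescence detection after 30 min.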
# Rab9 promoter act: qHTS Assay for Rab9 Promoter Activators | Potency, µM (series often up to 9.22 µM), actives largely listed as activators | AID 485297, 2010 | Huh7 Rab9 promoter-luciferase reporter, luminescence, 24 h | actives 2.8% (n = 320,000); also: nearly all actives have a fitted effect of over 60% in size
#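 Cell-based reporter: Huh7 stable for Rab9 promoter-driven luciferase, plated in reduced-serum medium with 10% FBS at 1500 cells/well, compound-treated 24 h at 37 °C, luminescence read after 10 min reagent.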
# NPC1 prom act: qHTS Assay for NPC1 Promoter Activators; actives 2.4% (n = 320,000); Potency, µM (titrated, usually from 9.22 µM), actives largely listed as activators; Huh7 NPC1 promoter luciferase reporter, 24 h; AID 485313, 2010; also: nearly all actives have a fitted effect of over 60% in size
#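 Luminescence read-out of NPC1 promoter-driven luciferase in stably transfected Huh7 cells; compounds delivered in DMSO and left 24 h at 37C, 5% CO2, qHTS titration format.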
# SMN2 splice up: qHTS Assay for Enhancers of SMN2 Splice Variant Expression. HEK293 SMN2-luciferase splicing reporter, luminescence, 30-36 h. Potency, µM (titrated, usually from 46.1 µM), hits mostly activators. actives 2.8% (n = 210,000); also: nearly all actives have a fitted effect of over 55% in size
#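 qHTS luciferase splicing reporter: luminescence rises when SMN2 exon 7 is included in transfected HEK293 cells. Compound exposure lasted 30-36 h at 37C, with 4.5 mM final sodium butyrate as control, followed by a ONE-Glo read.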
# FLuc counter: qHTS profiling assay for firefly luciferase inhibitor/activator using purifed enzyme and Km concentrations of substrates (counterscreen for miR-21 project) | Luciferin 4-monooxygenase (Photinus pyralis), P08659 | purified FLuc, Km substrates, luminescence inhibition | Potency, µM (highest dose often 57.5 µM), actives largely listed as inhibitors | actives 6.9% (n = 360,000); also: nearly all actives have a fitted effect of over 55% in size
# Target sequence (P08659 whole entry, looked up): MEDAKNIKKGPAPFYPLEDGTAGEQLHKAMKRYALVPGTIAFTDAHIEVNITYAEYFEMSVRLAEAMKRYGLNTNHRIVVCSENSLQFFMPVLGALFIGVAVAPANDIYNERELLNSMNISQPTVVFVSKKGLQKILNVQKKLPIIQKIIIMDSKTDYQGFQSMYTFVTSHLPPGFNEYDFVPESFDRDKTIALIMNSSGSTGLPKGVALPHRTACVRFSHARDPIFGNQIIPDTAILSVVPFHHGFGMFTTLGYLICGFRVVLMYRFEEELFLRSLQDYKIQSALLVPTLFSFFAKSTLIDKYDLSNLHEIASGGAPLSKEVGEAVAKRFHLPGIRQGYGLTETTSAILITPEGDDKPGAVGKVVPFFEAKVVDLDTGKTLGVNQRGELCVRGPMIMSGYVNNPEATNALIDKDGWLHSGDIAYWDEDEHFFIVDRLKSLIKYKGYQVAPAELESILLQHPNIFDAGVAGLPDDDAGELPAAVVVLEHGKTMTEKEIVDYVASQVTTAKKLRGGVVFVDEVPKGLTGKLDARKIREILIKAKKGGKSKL
#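 Purified P. pyralis luciferase (10nM final) with 10uM D-luciferin and 10uM ATP (Km levels) in 50mM Tris acetate pH 7.5, 10mM Mg acetate, 0.01% Tween-20, 0.05% BSA; qHTS 6-point titration, ~60 µM downward; luminescence read.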
# KinaseGlo FLuc: Counterscreen for Luciferase (Kinase-Glo TM) Inhibition; Kinase-Glo luciferase, ATP luminescence, 8 min; Luciferin 4-monooxygenase (Photuris pensylvanica), Q27757; actives 0.28% (n = 200,000); Potency, µM (highest dose often 38.3 µM), hits mostly inhibitors; also: nearly all actives have a fitted effect of over 60% in size
#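 Compounds were added to a substrate mix at pH 7.2 (50 mM imidazole, 10 uM ATP, within the enzyme's linear range), followed by Kinase-Glo detection reagent; luminescence was measured after 8 minutes at ambient temperature.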
# A number is an active result; i = inactive; ? = inconclusive; nt = not tested or not shown. Calls follow the shape of the dose curve; as a rule, active = well fitted curve in the direction sought with a large enough effect; inconclusive = small, poorly fitted or top-dose-only effect, or another doubt; inactive = no such curve, though single readings can be large; an effect the other way counts as inactive or inconclusive.
SMILES,ELG1 genotox,Rab9 promoter act,NPC1 prom act,SMN2 splice up,FLuc counter,KinaseGlo FLuc
Cc1cccc(C)c1Nc1nc2ccccc2o1,i,i,i,i,i,i
O=C(NC1CCCC1)c1cc(-c2ccc(Cl)cc2Cl)on1,1.3µM,3.5µM,1µM,nt,0.85µM,nt
Cc1nc2ccc(NC(=O)CS(=O)(=O)c3ccccc3)cc2s1,?,?,?,nt,15µM,nt
CCCN(CCC)CCCNC(=O)Cn1ncn2c(cc3sc(CC)cc32)c1=O,nt,nt,nt,i,i,nt
N#Cc1ccc(CN2CC3(CCN(C(=O)c4cccc(F)c4)CC3)C2)cc1,nt,nt,nt,i,nt,i
Cc1ccc(C(=O)NC(=S)Nc2ccccc2C(F)(F)F)cc1C,i,i,i,i,24µM,i
Cc1cccnc1NC(=O)c1ccc2c(c1)NC(=O)C(C)S2 (stereo not drawn),?,i,i,nt,17µM,nt
CCOC(=O)c1[nH]c2ccccc2c1NC(=O)c1c(F)cccc1F,nt,nt,nt,i,i,nt
Cc1ccc(CNC(=O)C2CCN(C(=O)c3ccc(-n4ccc5ccccc54)s3)CC2)cc1,nt,nt,nt,nt,i,nt
O=C(Oc1cc2oc(=O)c3c(c2cc1Cl)CCCC3)c1cccs1,i,i,i,i,i,i
O=C(CSc1nc2ccccc2[nH]1)c1ccc2c(c1)OCO2,13µM,1.41µM,?,i,12µM,i
CC(C)OC(=O)c1cccc(C(=O)O)n1,i,i,i,i,i,i
Cc1csc(NC(=O)c2ccccc2C(=O)O)n1,i,i,i,i,i,i
CCOC(=O)C1=NN(C(=O)c2ccc(OC)cc2)C(O)(c2ccc(Cl)cc2)C1 (stereo not drawn),i,i,i,i,i,i
Cc1ccc2nc(-c3ccc(NC(=O)COc4c(C)ccc(C)c4C)cc3)sc2c1,nt,nt,nt,?,19µM,nt
Cc1ccc2nc3c(c(N)c2c1)CCN3c1ccccc1,i,i,i,i,19µM,i
Cc1c(C(=O)NCc2ccc(F)cc2)sc2nc(-c3ccc(F)cc3)cn12,nt,nt,nt,nt,i,nt
Oc1ccc(Nc2nc(-c3ccccc3F)nc3ccccc23)cc1,i,i,i,nt,i,nt
Clc1ccc(-c2csc(N3CCSCC3)n2)cc1,?,i,i,i,12µM,i
COc1ccc(NC(=O)CSc2nccn2Cc2ccco2)cc1,16µM,3.5µM,2.5µM,nt,24µM,nt
Cc1csc2nc(-c3cccc(NC(=O)c4ccccc4Cl)c3)cn12,nt,nt,nt,nt,12µM,nt
CC1CC(C)CN(CCCNC(=O)c2ccc3nc(N4CCCCC4)sc3c2)C1 (stereo not drawn),?,?,0.45µM,nt,i,nt
CCn1cc(/C=C(\NC(=O)c2ccccc2Cl)C(=O)NCCN2CCOCC2)c2ccccc21,i,i,i,nt,16.9µM,nt
Cc1cccc(N=CC=C2OC(C)(C)C(C)(C)O2)c1,i,i,i,i,?,i
CCCOc1ccc(CNC(=O)C(NS(=O)(=O)c2cccs2)C(C)C)cc1 (stereo not drawn),nt,nt,nt,nt,i,nt
COC(=O)CSc1nnc(SCc2ccccc2)s1,i,i,i,i,19µM,i
Cc1cccc(Nc2c(-c3cccs3)nc3nc(C)cc(C)n23)c1,nt,nt,nt,i,?,nt
Clc1ccc2nc(-c3ccccc3)cn2c1,0.92µM,0.4µM,0.4µM,nt,0.48µM,nt
COC(=O)c1ccc(NC(=O)c2ccccc2N(C)S(C)(=O)=O)cc1,i,i,i,i,i,i
CCCOC(=O)c1ccc(NC(=O)c2ccccc2OC)cc1,i,i,i,i,?,i

# Source: PubChem BioAssay
